Data as given in PubChem BioAssay AID1347423 (Functional Genomics Laboratory (NCATS/FGL), 2020).
The whole screen tested about 52,000 sequences, of which about 210 (0.4%) were called active. Only a selection was taken, and actives are over-represented in it overall. Values without a mark were called inactive.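 Rule for the calls: active = gene whose silencing raises cell survival under the drug, median off-target-corrected z-score across its silencing RNAs 2 or more; inactive = the rest.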

Test: Resistance to Poly (ADP-Ribose) Polymerase inhibitor: Gene Identification via Genome-wide siRNA Screen
Conditions: mouse BRCA2 R2336H ES cells, olaparib, CellTiter-Glo viability; hits give high values
Summary of the method: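 Mouse BRCA2 R2336H ES cells were reverse-transfected with siRNA (20 nM final), treated at 48 h with 500 nM olaparib, and read by CellTiter-Glo after 72 h. Scores: MAD-based z per siRNA, median per gene, seed off-target correction.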

**Q.** For “CCAAGUUUUUAUGCAGAUATT against Pip5k1a”, which z-score is on record?
**A.** The z-score was -1.31.

**Q.** With GGGCCUAUAUAACAUCUUGTT against Usp11 as the sequence, how does the z-score read?
**A.** Its z-score is 0.581 (active).

**Q.** For CGAGAUCACGAGAUCGGUUTT against Prdm4, which z-score is on record?
**A.** Its z-score is 2.21.

**Q.** With GGAAGAGGUUGAGAUCCAATT against Pogk as the sequence, how does the z-score read?
**A.** The z-score was 0.561.

**Q.** For GGCAAAGUGAUAUUUUCAATT against Slc6a12, which z-score is on record?
**A.** Its z-score is 1.85 (active).

**Q.** For GGGCUAUGUGCUCUUUUGUTT against Edg6, which z-score is on record?
**A.** Its z-score is 0.487.

**Q.** For CCCUGAACGAAUAAUCGGCTT against Cbx3, which z-score is on record?
**A.** The z-score was -0.637.

**Q.** Which z-score does the source give for GGUUAUGAGGCUUAAUAAATT against 2810423G08Rik here?
**A.** Its z-score is 1.54.

**Q.** For GCCCGACAGGAGAUAUUUATT against B230340J04Rik, which z-score is on record?
**A.** Its z-score is -1.19.

**Q.** Which z-score does the source give for CCGACGUGCAUGGAGAAAATT against 1700030J22Rik here?
**A.** The z-score was -1.71.

**Q.** Which z-score does the source give for GGCAGCGCAAUGGAUUAGUTT against Chrng here?
**A.** The z-score was 1.99 (active).

**Q.** For “GACAAAUAGUGCAGGAGGATT against 2310069N01Rik”, which z-score is on record?
**A.** Its z-score is 0.444.

**Q.** Which z-score does the source give for GGCUCCUUAAAGAUAUGUUTT against Nsmaf here?
**A.** The z-score was 0.332.

**Q.** Which z-score does the source give for GCAGAAUGGUAAAUCCGAUTT against Mc5r here?
**A.** The z-score was 1.96.

**Q.** For GGACAUAAGUGACAGACAUTT against Chrnb2, which z-score is on record?
**A.** The z-score was -1.32 (active).

**Q.** With “GGAUUGAGCUACAAGAAUATT against E330016A19Rik” as the sequence, how does the z-score read?
**A.** The z-score was -0.0566.

**Q.** For GCUUGGAAGACUGUAAACUTT against 4921521K07Rik, which z-score is on record?
**A.** Its z-score is 0.958.

**Q.** For GAUAUAAGGACUCUUUGAATT against 4732486J07Rik, which z-score is on record?
**A.** The z-score was -0.212.

**Q.** Which z-score does the source give for GGCCCAUUGAUCUGUGAUATT against Klk8 here?
**A.** Its z-score is -0.338.

**Q.** With GGUCUCAAUCAGAGUUACATT against D430030K24Rik as the sequence, how does the z-score read?
**A.** The z-score was 1.08 (active).

**Q.** For “GCAGGUUAAGUAGCUGACATT against Dnclic2”, which z-score is on record?
**A.** Its z-score is -1.28.

**Q.** For GCAUUUUGACCCAAGUGUUTT against Foxq1, which z-score is on record?
**A.** Its z-score is 0.0651.

**Q.** With GCAUACAUAGCACUACAUATT against Olfr536 as the sequence, how does the z-score read?
**A.** The z-score was -0.0396.

**Q.** For GGCCCACCUAUUUCAUCUCTT against Actl7b, which z-score is on record?
**A.** Its z-score is 0.808.

**Q.** With “GGUCAUAGGUACGUAUCCGTT against 6430529G09Rik” as the sequence, how does the z-score read?
**A.** Its z-score is -0.0313.

**Q.** With “GCUCGUCUAUGCUAUUUCUTT against Fath” as the sequence, how does the z-score read?
**A.** Its z-score is 0.81 (active).

**Q.** For GGGAUUUUCUGUGUAUCUUTT against D5Ertd33e, which z-score is on record?
**A.** Its z-score is -0.0623.

**Q.** For GGAAUGUGUUAUGGUGAUUTT against Mgl2, which z-score is on record?
**A.** Its z-score is -0.346.

**Q.** For GCUAGAACAGCAAAAAAAATT against Scgb3a1, which z-score is on record?
**A.** The z-score was 0.00969.

**Q.** For “GGAUGAAAAAUACUGGUGUTT against Ugt8”, which z-score is on record?
**A.** Its z-score is 3.17.

**Q.** Which z-score does the source give for GCUUGCAUGUACAGACAUUTT against Olfr517 here?
**A.** Its z-score is 1.3.

**Q.** Which z-score does the source give for “GGAGUUCAUUCUGAAUCAGTT against Etohi2” here?
**A.** Its z-score is -0.817.

**Q.** Which z-score does the source give for “GGUCUAUGUACUCGCCAAATT against Ptpns1” here?
**A.** Its z-score is -0.633.

**Q.** Which z-score does the source give for “GCCUCUGAGUUGCAUGAGUTT against Ppp2r5b” here?
**A.** The z-score was 2.37 (active).

**Q.** Which z-score does the source give for CCAUGAUCAAGAUUGUGCUTT against Slc29a1 here?
**A.** The z-score was -0.707.

**Q.** Which z-score does the source give for “GGGAAUUGCUCACCUCCAUTT against Klre1” here?
**A.** The z-score was -0.871.

**Q.** With GGCUGUACAGUCAUGCAAGTT against Adamts5 as the sequence, how does the z-score read?
**A.** Its z-score is 2.62 (active).

**Q.** With GGCUAGAGACUUGGUUUUUTT against E430025L02Rik as the sequence, how does the z-score read?
**A.** The z-score was 1.23.

**Q.** With GGCAAACAAAUGGUUUGUUTT against D430030K24Rik as the sequence, how does the z-score read?
**A.** The z-score was 2.76 (active).

**Q.** With CCUAGAUUGAAAAUUGUCATT against 1700049G17Rik as the sequence, how does the z-score read?
**A.** Its z-score is -0.329.

**Q.** With “GGAAUGCCGGAUUGCUCACTT against BC008163” as the sequence, how does the z-score read?
**A.** Its z-score is 1.25.

**Q.** Which z-score does the source give for CCUUAUCCAAGAGUAGGGCTT against AY534250 here?
**A.** Its z-score is 1.03.

**Q.** With GGUCUCCCUUCAGUAUGAGTT against Ela3b as the sequence, how does the z-score read?
**A.** Its z-score is 2.47 (active).

**Q.** Which z-score does the source give for GGAGAUGGUUGGAUCAUUCTT against D10Ertd610e here?
**A.** Its z-score is 0.642.

**Q.** Which z-score does the source give for “AUGUGAUAGUGCCCAGCCUTT against Olfr884” here?
**A.** The z-score was 1.48.

**Q.** For GGAUGAAGAGAAAAAUUGATT against Slc20a1, which z-score is on record?
**A.** Its z-score is 2.96 (active).

**Q.** For “CCGUGGGACCAGAGUUAAATT against Gm253”, which z-score is on record?
**A.** The z-score was 1.99.

**Q.** Which z-score does the source give for GGAAAUCACCAGAGCUGAUTT against Atp6v0a2 here?
**A.** The z-score was 1.56.

**Q.** With GGAGUACGUUGACAUCAUCTT against Timp4 as the sequence, how does the z-score read?
**A.** Its z-score is -1.01.

**Q.** For GGAUAUUGAACACUUCUUGTT against D330017J20Rik, which z-score is on record?
**A.** Its z-score is 1.25.

**Q.** With CCAUAAACGACGAAAUGAUTT against Usp11 as the sequence, how does the z-score read?
**A.** The z-score was 2.97 (active).

**Q.** For GCCUUUUAGCUGUUCAGGATT against AI451557, which z-score is on record?
**A.** The z-score was -1.18.

**Q.** Which z-score does the source give for CCUUUUUCUGGAUUGGAAUTT against Klrd1 here?
**A.** Its z-score is 1.78 (active).

**Q.** For CCUAAAACUCACCAUAGAGTT against Nfatc3, which z-score is on record?
**A.** Its z-score is -0.0858.

**Q.** For GGUGUCCUUUCAAGUUGAUTT against C530005A01Rik, which z-score is on record?
**A.** Its z-score is -0.63.

**Q.** For CCCACAAGGUUAAGAUAUATT against Col14a1, which z-score is on record?
**A.** Its z-score is 0.22.

**Q.** Which z-score does the source give for GGAUCACAGCGAUUAUUGATT against D630028G08Rik here?
**A.** The z-score was -0.512.

**Q.** With GCAACAUGGCCCUUACCAUTT against Plcb2 as the sequence, how does the z-score read?
**A.** The z-score was -0.797.

**Q.** Which z-score does the source give for GCUAGUUGGAGCUAGAUUATT against E130320D18 here?
**A.** The z-score was 0.013.

**Q.** Which z-score does the source give for GGCCAUCGAACUCAAUCUCTT against 2810002D13Rik here?
**A.** The z-score was 0.717.

**Q.** For GGCACAGAAAUUAUGUUCUTT against 1810012H11Rik, which z-score is on record?
**A.** The z-score was -0.685.

**Q.** With GGCAUUCGAAGGGACAGAUTT against Arg2 as the sequence, how does the z-score read?
**A.** The z-score was -0.343.

**Q.** With GGCCUCCAGAAACAACUCGTT against Ndst2 as the sequence, how does the z-score read?
**A.** Its z-score is 1.44.

**Q.** Which z-score does the source give for GCAGCACCUUUGUGGUUCCTT against Ins2 here?
**A.** The z-score was -0.904.

**Q.** Which z-score does the source give for “GCUACGGAACAAUCACAGCTT against Jarid1d” here?
**A.** Its z-score is 0.15.

**Q.** With GCUAUAUCUAAAGCUAUUCTT against Sgpp1 as the sequence, how does the z-score read?
**A.** The z-score was 0.574 (active).

**Q.** For GGAUGAACAGGAGAAAGUCTT against Irak2, which z-score is on record?
**A.** The z-score was 0.0975.
